Results filed as inconclusive are left out. Unmarked numbers belong to inactive results. The source made the active and inactive calls. Calls follow the shape of the dose curve; as a rule, active = well fitted curve in the direction sought with a large enough effect; inconclusive = small, poorly fitted or top-dose-only effect, or another doubt; inactive = no such curve, though single readings can be large; an effect the other way counts as inactive or inconclusive.

Chain of Luciferin 4-monooxygenase (Photinus pyralis) (P08659 whole entry, looked up): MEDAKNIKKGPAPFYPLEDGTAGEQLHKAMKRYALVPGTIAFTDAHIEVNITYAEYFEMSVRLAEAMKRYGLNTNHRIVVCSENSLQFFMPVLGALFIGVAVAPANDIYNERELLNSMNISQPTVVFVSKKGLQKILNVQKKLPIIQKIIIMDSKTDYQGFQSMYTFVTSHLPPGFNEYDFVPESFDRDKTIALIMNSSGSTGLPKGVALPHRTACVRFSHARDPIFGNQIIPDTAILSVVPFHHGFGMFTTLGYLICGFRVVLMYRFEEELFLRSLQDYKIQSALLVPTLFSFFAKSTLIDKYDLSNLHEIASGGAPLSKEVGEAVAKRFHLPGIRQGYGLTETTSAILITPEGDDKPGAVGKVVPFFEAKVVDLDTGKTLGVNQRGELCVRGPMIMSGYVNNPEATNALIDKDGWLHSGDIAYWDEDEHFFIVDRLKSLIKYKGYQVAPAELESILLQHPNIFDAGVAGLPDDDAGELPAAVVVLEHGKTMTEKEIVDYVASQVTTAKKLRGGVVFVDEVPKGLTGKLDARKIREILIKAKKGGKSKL

Tested on in one experiment: not listed separately
Kind of experiment: qHTS for Inhibitors of the vitamin D receptor (VDR): Hit Validation using a Texas Red Assay (AID 602201). Also: % is scaled to controls: 0 for no effect and ±100 for the full control effect. As to conditions: VDR coregulator binding, Texas Red fluorescence polarization; series mostly up to 57.1 µM; activity, negative = inhibition: at the top concentration. In short, it runs like this: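 Fluorescence polarization with 1.5 uM VDR-LBD, LG19078 and 7 nM Texas Red (final). After 2 hours at ambient temperature, read at Ex 595 nm/Em 615 nm.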
Background: Quantitative high-throughput screening tests each substance at several concentrations.
Turning to `Cc1nn(Cc2ccccc2)c(C)c1C=C1C(=O)NC(=S)NC1=O`, the “activity, negative = inhibition” value was -17.6%. Take `COc1cc(/C=C/[N+](=O)[O-])ccc1O`: the “activity, negative = inhibition” value was -14.9%. For `O=C1NC(=O)C(=Cc2ccc(-c3ccc(S(=O)(=O)N4CCOCC4)cc3)o2)C(=O)N1`, the “activity, negative = inhibition” value is -19.4%. As for `Cc1ccc(N2C(=O)NC(=O)/C(=C\c3cnc(-c4ccccc4)nc3)C2=O)cc1`, the “activity, negative = inhibition” value is -9.62%. Take `CN1C2CCC1/C(=C/c1ccccn1)C(=O)/C2=C\c1ccccn1`: the “activity, negative = inhibition” value was -13.1%.

Another experiment has as its target Luciferin 4-monooxygenase (Photinus pyralis) (UniProt P08659). Kind of experiment: Biochemical firefly luciferase enzyme assay for NPC (AID 624030). Also: nearly all actives have a fitted effect of over 70% in size. Also: potency is read from the fitted curve at half-maximal effect.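 As to activity change, negative = inhibition: purified P. pyralis luciferase at 10 nM with luciferin and ATP substrate; 0% = DMSO and -100% = full luciferase inhibition by PTC124 control.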 As to conditions: purified P. pyralis luciferase, luminescence, 5 min; series mostly up to 58.6 µM; activity change, negative = inhibition: at the top concentration. A digest of the protocol:
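Purified P. pyralis luciferase at 10 nM in 50 mM Tris Acetate (final), luminescence read within 5 minutes of enzyme addition to compounds. Activity normalised to PTC124 versus DMSO; concentration-response curves classed by r2, magnitude and activity.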
For the compound `CCc1cc(OC)c(CC(C)N)cc1OC` (centres undefined), the “activity change, negative = inhibition” value is -0.396% [at 123 µM]. Same read-out and setting: next, `COC1=CC=C2[C@H]3Cc4ccc(OC)c5c4[C@@]2(CCN3C)C1O5` (some centres undefined): 0.851% [at 123 µM]; `Oc1ccc2c3c1O[C@H]1[C@@H](O)C=CC4[C@@H](C2)NCC[C@@]341` (some centres undefined): -4.93%; `O=[N+]([O-])NC1=NCCN1Cc1ccc(Cl)nc1`: -3.5%.

On to `Cc1c(N)nc([C@@H](CC(N)=O)NC[C@H](N)C(N)=O)nc1C(=O)N[C@H](C(=O)N[C@H](C)[C@H](O)[C@H](C)C(=O)N[C@@H](C(=O)NCCc1nc(-c2nc(C(=O)NCCC[S+](C)C)cs2)cs1)[C@H](C)O)[C@H](O[C@@H]1O[C@@H](CO)[C@@H](O)[C@H](O)[C@@H]1O[C@H]1O[C@H](CO)[C@H](O)[C@H](OC(N)=O)[C@@H]1O)c1cnc[nH]1`, for which the “activity change, negative = inhibition” value is -2.86%.

Turning to `Oc1ccc2c3c1OC1C(O)C=CC4[C@@H](C2)NCC[C@]314` (some centres undefined), the “activity change, negative = inhibition” value is 0.631% [at 123 µM].

With `Clc1ccc([C@H]2CC3CCC2N3)cn1` (some centres undefined), the “activity change, negative = inhibition” value is 0.0963% [at 123 µM]. Turning to `COc1ccc2c3c1OC1[C@H](O)CCC4[C@@H](C2)N(C)CC[C@]314` (some centres undefined), the “activity change, negative = inhibition” value is 1.03% [at 123 µM].

For `CN[C@H](C)Cc1ccccc1`, the “activity change, negative = inhibition” value is 2.93% [at 123 µM]. Consider `C=CCC1(C(C)CCC)C(=O)NC(=O)NC1=O` (centres undefined), for which the “activity change, negative = inhibition” value was 1.62% [at 123 µM].

Turning to `O=C1[O][Sb-]23[O]C(=O)C([O]2)C2[O][Sb-]4([O]C(=O)C([O]4)C1[O]3)[O]C2=O`, the “activity change, negative = inhibition” value was -5.84%. Same read-out and setting: next, `CCC(N)CCc1c[nH]c2ccccc12` (centres undefined): 2.21% [at 123 µM]; `COc1ccc2c3c1OC1C(O)C=CC4[C@@H](C2)NCC[C@]314` (some centres undefined): -0.56% [at 123 µM]. Same read-out and setting: the same measure for `CC(=O)[C@@]1(O)CC[C@@H]2[C@@H]3CCC4=CC(=O)CC[C@]4(C)[C@]3(F)[C@@H](O)C[C@@]21C`: -3.27%.

As to `CCON=C(CC)C1=C(O)CC(c2c(C)cc(C)cc2C)CC1=O` (centres undefined), the “activity change, negative = inhibition” value is -5.34% [at 123 µM]. On to `CC(=O)OC1CC(OC2C(O)CC(OC3C(O)CC(O[C@H]4CC[C@]5(C)C6CC[C@]7(C)[C@@H](C8=CC(=O)OC8)[C@@H](O)C[C@]7(O)[C@@H]6CC[C@@H]5C4)OC3C)OC2C)OC(C)C1OC1OC(CO)C(O)C(O)C1O` (some centres undefined), for which the “activity change, negative = inhibition” value is -4.59%.

`CC1(O)CCC2C3CCC4=CC(=O)CCC4(C)C3(F)C(O)CC21C` (centres undefined): the “activity change, negative = inhibition” value is 0.526%. With `C#C[C@]1(OC(=O)CCCCCC)CC[C@H]2C3CCC4=CC(=O)CC[C@@H]4[C@H]3CC[C@@]21C` (some centres undefined), the “activity change, negative = inhibition” value was -3.44%. Take `CC(=O)Oc1ccc2c3c1OC1C(OC(C)=O)C=CC4[C@@H](C2)N(C)CC[C@]314` (some centres undefined): the “activity change, negative = inhibition” value is 0.983% [at 123 µM].

For the compound `CC(C)=CCN1CC[C@@]2(C)c3cc(O)ccc3C[C@H]1[C@@H]2C`, the “activity change, negative = inhibition” value is 0.692% [at 123 µM]. Consider `Cc1ccc2c(c1)[C@]13CCCC[C@@H]1[C@@H](C2)N(C)CC3`, for which the “activity change, negative = inhibition” value was 2.01%. Still for that read-out and setting: the same measure for `C[C@H]1[C@@H]2Cc3ccc(O)cc3[C@]1(C)CCN2CCc1ccccc1`: 3.58% [at 123 µM]. Take `CC(C)=CCN1CC[C@@]2(C)c3cc(O)ccc3C[C@@H]1C2C` (some centres undefined): the “activity change, negative = inhibition” value was -2.43% [at 123 µM].

On to `C=C/C=C/CC1=C(C)[C@@H](OC(=O)[C@@H]2[C@@H](/C=C(\C)C(=O)OC)C2(C)C)CC1=O` (tested in a mixture with another compound), for which the “activity change, negative = inhibition” value is -6.8%.

For `COc1cc(CC(C)N)c(OC)cc1C` (centres undefined), the “activity change, negative = inhibition” value was 0.238% [at 123 µM]. Consider `CN1CC[C@]23c4c5ccc(O)c4OC2C(O)C=CC3[C@H]1C5` (some centres undefined), for which the “activity change, negative = inhibition” value is -4.14% [at 123 µM].

`ClC[C@H]1CO1` (tested in a mixture with another compound): the “activity change, negative = inhibition” value is -0.162%. For the compound `CCC1CC2CC3c4[nH]c5ccc(OC)cc5c4CCN(C2)C13` (centres undefined), the “activity change, negative = inhibition” value is 3.73% [at 123 µM]. Take `C[N+]1(CCF)[C@@H]2CC[C@@H]1CC(OC(=O)C(O)(c1ccccc1)c1ccccc1)C2` (some centres undefined): the “activity change, negative = inhibition” value was 3%. Turning to `CC(N)C(=O)c1ccccc1` (centres undefined), the “activity change, negative = inhibition” value is -14.4% [at 123 µM].

For `CC1[C@H]2Cc3ccc(O)cc3[C@]1(C)CCN2C` (some centres undefined), the “activity change, negative = inhibition” value is -0.801% [at 215 µM].

On to `O=C1OC(c2cc(I)c(O)c(I)c2)(c2cc(I)c(O)c(I)c2)c2ccccc21`, for which the Potency is 32.2 µM (active). On to `CC12CCC(=O)CC1CCC1C2CCC2(C)C1CCC2(C)O` (centres undefined), for which the “activity change, negative = inhibition” value is -1.77%. On to `C=CCC1(O)CCC2C3CCC4=CC(=O)CCC4=C3C=CC21C` (centres undefined), for which the “activity change, negative = inhibition” value was -1.05%.

For the origin of these results see PubChem BioAssay (NCATS).
